The structures appear in SMILES notation. “And” between values parts separate entries of the source, which are not always exact repeats. Identical values can stand only once. Records with an inconclusive call do not appear. For some of these results: Entries with a potency or affinity are not part of this list. The source made the active and inactive calls. No stated cut-off is given here; in the data, active means fluorescence slope change above about 50%; inconclusive means mostly about 31% to 49%; inactive means weaker than that.

For one experiment, the target named is ATP-dependent translocase ABCB1 (Homo sapiens) (UniProt P08183). The experiment can be described thus: P-glycoprotein substrate transport blockade – cell-based (AID 377). As to conditions: MDR1-expressing cells, fluorescent substrate accumulation slope; stronger effect = higher value; concentration not given here.
Chain of ATP-dependent translocase ABCB1 (Homo sapiens) (P08183 whole entry, looked up): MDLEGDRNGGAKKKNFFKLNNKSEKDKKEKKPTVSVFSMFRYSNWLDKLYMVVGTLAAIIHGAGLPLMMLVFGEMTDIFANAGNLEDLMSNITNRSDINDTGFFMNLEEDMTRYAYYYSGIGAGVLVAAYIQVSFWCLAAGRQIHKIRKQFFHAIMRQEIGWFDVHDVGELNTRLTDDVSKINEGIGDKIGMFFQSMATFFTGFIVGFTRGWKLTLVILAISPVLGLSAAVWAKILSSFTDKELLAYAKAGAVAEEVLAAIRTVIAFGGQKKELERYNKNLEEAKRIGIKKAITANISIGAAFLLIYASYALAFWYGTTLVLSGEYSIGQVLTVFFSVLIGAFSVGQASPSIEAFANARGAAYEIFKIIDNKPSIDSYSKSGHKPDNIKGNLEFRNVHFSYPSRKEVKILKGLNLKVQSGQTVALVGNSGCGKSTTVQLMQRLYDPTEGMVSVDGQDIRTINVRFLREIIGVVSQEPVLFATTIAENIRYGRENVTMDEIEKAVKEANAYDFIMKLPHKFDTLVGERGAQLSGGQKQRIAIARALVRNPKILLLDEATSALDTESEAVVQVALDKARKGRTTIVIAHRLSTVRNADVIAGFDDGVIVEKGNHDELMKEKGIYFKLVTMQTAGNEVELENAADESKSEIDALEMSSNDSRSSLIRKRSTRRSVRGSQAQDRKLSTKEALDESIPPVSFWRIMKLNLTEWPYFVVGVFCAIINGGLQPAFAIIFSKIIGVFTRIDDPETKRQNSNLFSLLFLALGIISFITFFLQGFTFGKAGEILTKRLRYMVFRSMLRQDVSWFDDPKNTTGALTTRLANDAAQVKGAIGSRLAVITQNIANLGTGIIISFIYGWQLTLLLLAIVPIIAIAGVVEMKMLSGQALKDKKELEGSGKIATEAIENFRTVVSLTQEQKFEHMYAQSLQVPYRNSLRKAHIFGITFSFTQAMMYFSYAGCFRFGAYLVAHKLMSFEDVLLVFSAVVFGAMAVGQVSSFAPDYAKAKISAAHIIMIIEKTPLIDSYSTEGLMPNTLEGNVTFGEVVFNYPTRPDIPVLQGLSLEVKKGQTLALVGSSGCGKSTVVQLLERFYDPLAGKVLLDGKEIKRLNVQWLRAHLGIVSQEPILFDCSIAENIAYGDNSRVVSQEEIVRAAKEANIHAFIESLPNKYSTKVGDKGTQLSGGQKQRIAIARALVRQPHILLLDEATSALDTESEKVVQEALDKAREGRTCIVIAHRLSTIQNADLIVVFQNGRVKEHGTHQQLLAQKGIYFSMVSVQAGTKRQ
In the case of `CC[N+]1(C)CCCC(OC(=O)C(O)(c2ccccc2)c2ccccc2)C1` (centres undefined), the fluorescence slope change was 17.6% (inactive).

As for `CC1=NCCc2c1[nH]c1cc(O)ccc21`, the fluorescence slope change was 159% (active).

With `CC[C@@H]1C(=O)OC[C@@H]1Cc1cncn1C`, the fluorescence slope change is 105% (active).

Consider `COc1ccc2c(c1O)-c1c(OC)c(OC)cc3c1[C@H](C2)N(C)CC3`, for which the fluorescence slope change was 13.7% (inactive).

On to `COc1ccc2c(c1)[nH]c1c(C)nccc12`, for which the fluorescence slope change is 59.3% (active).

On to `COc1ccc2c3c([nH]c2c1)C(C)=NCC3`, for which the fluorescence slope change is 7.9% (inactive).

Regarding `CN1CCc2cc3c(cc2C1O)OCO3` (centres undefined), the fluorescence slope change is 10.4% (inactive).

Tested on in a further experiment: not listed separately
The experiment can be described thus: blockers of polyQ-driven CASP3 activation – cell-based (AID 1583). As to conditions: polyglutamine-induced caspase-3 activation, cell assay; stronger effect = higher value;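 tested at 10 µM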.
As a reminder, the inhibition is the change of the read-out against control, counted positive when it falls. Turning to `[N-]=[N+]=CC(=O)OCC(N)C(=O)O` (centres undefined), the inhibition was 30.9%.

Consider `C[C@H](N)[C@H](O)c1ccc(O)c(O)c1`, for which the inhibition was found to be 6.31%.

Regarding `CC[N+]1(C)CCCC(OC(=O)C(O)(c2ccccc2)c2ccccc2)C1` (centres undefined), the inhibition is -29.9%.

In the case of `CC1=NCCc2c1[nH]c1cc(O)ccc21`, the inhibition was -45.7%.

Take `ClC1C(Cl)C(Cl)C(Cl)C(Cl)C1Cl` (centres undefined): the inhibition was 25.7%.

Turning to `C=CCC1(C(C)CCC)C(=O)N=C(S)NC1=O` (centres undefined), the inhibition was found to be 1.58%.

For `CCCCCCCCCCCCCCCC[n+]1ccccc1`, the inhibition was found to be 55.6%.

Regarding `OC1CCCCC1N1CCC(c2ccccc2)CC1` (centres undefined), the inhibition was -2.9%.

Turning to `CC[C@@H]1C(=O)OC[C@@H]1Cc1cncn1C`, the inhibition was 5.24%.

On to `O=[N+]([O-])c1cc([As](=O)(O)O)ccc1O`, for which the inhibition came to 4.6%.

For `NC(N)=NOCC[C@H](N)C(=O)O`, the inhibition worked out at 10.5%.

For the compound `O=C1C=CC(=O)c2c(O)cccc21`, the inhibition is -40.3%.

`NCCc1c[nH]c2ccccc12`: the inhibition was determined as 21.6%.

As to `CN[C@@H](C)[C@@H](O)c1ccccc1`, the inhibition was 11.2%.

On to `COc1ccc2c3c([nH]c2c1)C(C)=NCC3`, for which the inhibition is -62.4%.

On to `CN1CCc2cc3c(cc2C1O)OCO3` (centres undefined), for which the inhibition was -17.4%.

As for `CNC(C)C(O)c1ccccc1` (centres undefined), the inhibition was 28.1% and 10.2%.

For the compound `CN(C)[C@@H]1C(=O)C(C(N)=O)=C(O)[C@@]2(O)C(=O)C3=C(O)c4c(O)ccc(Cl)c4[C@@](C)(O)[C@H]3C[C@@H]12`, the inhibition was 15.6%.

Tested on in a further experiment: not listed separately
Put plainly: yeast 75Q aggregation reduction – 75Q-TubU reporter (AID 1593). As to conditions: Yeast 75Q polyglutamine aggregation reporter.
Take `[N-]=[N+]=CC(=O)OCC(N)C(=O)O` (centres undefined): the score was found to be 1.27.

`C[C@H](N)[C@H](O)c1ccc(O)c(O)c1` displayed a score of 1.43.

`CC[N+]1(C)CCCC(OC(=O)C(O)(c2ccccc2)c2ccccc2)C1` (centres undefined) showed a score of 1.45.

As to `CC1=NCCc2c1[nH]c1cc(O)ccc21`, the score was 0.81.

In turn, `ClC1C(Cl)C(Cl)C(Cl)C(Cl)C1Cl` (centres undefined) yielded a score of 0.3.

For `C=CCC1(C(C)CCC)C(=O)N=C(S)NC1=O` (centres undefined), the score was 1.49.

Turning to `CCCCCCCCCCCCCCCC[n+]1ccccc1`, the score is -0.08.

Take `OC1CCCCC1N1CCC(c2ccccc2)CC1` (centres undefined): the score came out at 1.36.

Turning to `CC[C@@H]1C(=O)OC[C@@H]1Cc1cncn1C`, the score was found to be 1.3.

`O=[N+]([O-])c1cc([As](=O)(O)O)ccc1O`: the score was 1.17.

Take `NC(N)=NOCC[C@H](N)C(=O)O`: the score worked out at 1.23.

In turn, `O=C1C=CC(=O)c2c(O)cccc21` gave a score of 0.54.

For the compound `NCCc1c[nH]c2ccccc12`, the score amounted to 1.14.

`CN[C@@H](C)[C@@H](O)c1ccccc1`: the score is 1.57.

Take `COc1ccc2c3c([nH]c2c1)C(C)=NCC3`: the score turned out to be 1.32.

For `CN1CCc2cc3c(cc2C1O)OCO3` (centres undefined), the score was found to be 1.48.

`CNC(C)C(O)c1ccccc1` (centres undefined): the score is 0.95 and 1.05.

In turn, `CN(C)[C@@H]1C(=O)C(C(N)=O)=C(O)[C@@]2(O)C(=O)C3=C(O)c4c(O)ccc(Cl)c4[C@@](C)(O)[C@H]3C[C@@H]12` showed a score of 0.9.

Tested on in another experiment: not listed separately
The experiment can be described thus: restoration of touch response, mutant HTT neurons – whole organism, C. elegans mechanosensory neurons, N-terminal huntingtin (AID 1599). As to conditions: C. elegans polyQ-huntingtin mechanosensory neurons, stronger effect = higher value.
Consider `[N-]=[N+]=CC(=O)OCC(N)C(=O)O` (centres undefined), for which the rescue above control turned out to be 6.35.

In turn, `C[C@H](N)[C@H](O)c1ccc(O)c(O)c1` came in with a rescue above control of 4.59.

As to `CC[N+]1(C)CCCC(OC(=O)C(O)(c2ccccc2)c2ccccc2)C1` (centres undefined), the rescue above control was -4.25.

Take `CC1=NCCc2c1[nH]c1cc(O)ccc21`: the rescue above control stood at 0.94.

As for `ClC1C(Cl)C(Cl)C(Cl)C(Cl)C1Cl` (centres undefined), the rescue above control was -3.21.

`C=CCC1(C(C)CCC)C(=O)N=C(S)NC1=O` (centres undefined): the rescue above control amounted to 6.87.

`CCCCCCCCCCCCCCCC[n+]1ccccc1`: the rescue above control stood at 0.

The compound `OC1CCCCC1N1CCC(c2ccccc2)CC1` (centres undefined) gave a rescue above control of 12.8.

Regarding `CC[C@@H]1C(=O)OC[C@@H]1Cc1cncn1C`, the rescue above control was determined as 1.26.

As for `O=[N+]([O-])c1cc([As](=O)(O)O)ccc1O`, the rescue above control is -4.04.

Turning to `NC(N)=NOCC[C@H](N)C(=O)O`, the rescue above control was -6.04.

`O=C1C=CC(=O)c2c(O)cccc21` had a rescue above control of 2.83.

With `NCCc1c[nH]c2ccccc12`, the rescue above control was -4.06.

In the case of `CN[C@@H](C)[C@@H](O)c1ccccc1`, the rescue above control was -0.65.

As for `COc1ccc2c3c([nH]c2c1)C(C)=NCC3`, the rescue above control is -1.53.

As for `CN1CCc2cc3c(cc2C1O)OCO3` (centres undefined), the rescue above control worked out at 11.7.

On to `CNC(C)C(O)c1ccccc1` (centres undefined), for which the rescue above control is -2.36 and -10.7.

Regarding `CN(C)[C@@H]1C(=O)C(C(N)=O)=C(O)[C@@]2(O)C(=O)C3=C(O)c4c(O)ccc(Cl)c4[C@@](C)(O)[C@H]3C[C@@H]12`, the rescue above control came out at 0.

Tested on in the next experiment: not listed separately
Put plainly: blockers of cytochrome c efflux from mitochondria – biochemical, purified mitochondria (AID 1603).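 Further: mouse liver mitochondria challenged with calcium chloride; signal normalized to the plate average as 100%.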 As to conditions: stronger effect = lower value.
For the compound `[N-]=[N+]=CC(=O)OCC(N)C(=O)O` (centres undefined), the cytochrome c release ratio came out at 1.1.

Regarding `C[C@H](N)[C@H](O)c1ccc(O)c(O)c1`, the cytochrome c release ratio worked out at 0.9.

Take `CC[N+]1(C)CCCC(OC(=O)C(O)(c2ccccc2)c2ccccc2)C1` (centres undefined): the cytochrome c release ratio came to 1.2.

Consider `CC1=NCCc2c1[nH]c1cc(O)ccc21`, for which the cytochrome c release ratio came out at 0.72.

With `ClC1C(Cl)C(Cl)C(Cl)C(Cl)C1Cl` (centres undefined), the cytochrome c release ratio stood at 1.15.

For the compound `C=CCC1(C(C)CCC)C(=O)N=C(S)NC1=O` (centres undefined), the cytochrome c release ratio came to 0.94.

`CCCCCCCCCCCCCCCC[n+]1ccccc1`: the cytochrome c release ratio came to 3.74.

For the compound `OC1CCCCC1N1CCC(c2ccccc2)CC1` (centres undefined), the cytochrome c release ratio stood at 1.15.

For `CC[C@@H]1C(=O)OC[C@@H]1Cc1cncn1C`, the cytochrome c release ratio stood at 1.64.

For the compound `O=[N+]([O-])c1cc([As](=O)(O)O)ccc1O`, the cytochrome c release ratio stood at 1.09.

Regarding `NC(N)=NOCC[C@H](N)C(=O)O`, the cytochrome c release ratio amounted to 1.27.

For `O=C1C=CC(=O)c2c(O)cccc21`, the cytochrome c release ratio was 0.82.

As to `NCCc1c[nH]c2ccccc12`, the cytochrome c release ratio stood at 0.68.

In the case of `CN[C@@H](C)[C@@H](O)c1ccccc1`, the cytochrome c release ratio came to 0.84.

For the compound `COc1ccc2c3c([nH]c2c1)C(C)=NCC3`, the cytochrome c release ratio stood at 0.94.

As for `CN1CCc2cc3c(cc2C1O)OCO3` (centres undefined), the cytochrome c release ratio amounted to 0.81.

For the compound `CNC(C)C(O)c1ccccc1` (centres undefined), the cytochrome c release ratio is 1.45 and 0.98.

As for `CN(C)[C@@H]1C(=O)C(C(N)=O)=C(O)[C@@]2(O)C(=O)C3=C(O)c4c(O)ccc(Cl)c4[C@@](C)(O)[C@H]3C[C@@H]12`, the cytochrome c release ratio came out at 0.82.

The values above are taken from PubChem BioAssay.
